Screening data: PubChem, National Center for Advancing Translational Sciences (NCATS)
HTT prom inh: inhibitors of huntingtin promoter activity | Potency, µM (titrated, usually from 57.5 µM), for the others: at the top dose activity change, negative = inhibition, actives largely listed as inhibitors | 48,000 compounds, 0.93% hits | HEK293 HTT promoter firefly luciferase reporter, 24 h; also: potency is read from the fitted curve at half-maximal effect; nearly all actives have a fitted effect of over 50% in size
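Luminescence was read after Dual-Glo reagent and a 10 min room-temperature incubation. Values were normalized to vehicle (0% activity) and zero RLU (-100% activity). Reporter HEK293 cells had been exposed to compounds (up to 57.5 uM final) for 24 h.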
pS6 MEF inh: mTORC1 pathway inhibition measured by phospho-rpS6; 44,000 compounds, 0.78% hits; Potency, µM (doses to about 38.3 µM), for inactives: at the highest dose activity change, negative = inhibition, hits mostly inhibitors; Tsc2-/- p53-/- MEF, phospho-rpS6 immunofluorescence/PI, 24 h;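 also: potency is read from the fitted curve at half-maximal effect; plate controls were DMSO for no effect and rapamycin for full effect; nearly all actives have a fitted effect of over 50% in size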
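Plate MEFs (Tsc2-/-, p53-/-, empty vector) in DMEM/10% FBS; after 24 h add compound, incubate 24 h at 37 degree Celsius; fix in PFA/TX-100, block, stain phospho-rpS6 and 10 uM PI; scan at 488 nm; report % positive cells.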
PMP22 txn: modulates PMP22 transcription in S16 Schwann cells; 43,000 compounds, 2% hits; S16 Pmp22-F2sN Schwann cells, FLuc/NLuc coincidence luminescence, 24 h; Potency, µM (series often up to 57.5 µM), inactives show top-dose activity change, negative = inhibition, usual class: inhibitors; AID 1508649; active = clear falling dose curves in both reporters; inconclusive = both reporters move, but less clearly or upward; inactive = either reporter flat; the % is the NLuc reporter signal; also: potency is read from the fitted curve at half-maximal effect; % is scaled to controls: 0 for no effect and ±100 for the full control effect
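S16(c9) Schwann cells with FLuc/NLuc coincidence reporter in the Pmp22 3' UTR; compounds pin-transferred, 24 h at 37C. Dual-luciferase read: FLuc first, then NLuc after Stop&Glo, each 10 min at room temperature.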
S16 F2sN tox: S16 Schwann cell cytotoxicity; S16 Pmp22-F2sN Schwann cells viability, CellTiter-Glo, 24 h; Potency, µM (top dose mostly 57.5 µM), for inactives: top-dose activity change, negative = cytotoxicity, actives largely listed as cytotoxic; 43,000 compounds, 0.48% hits; also: potency is read from the fitted curve at half-maximal effect; % is scaled to controls: 0 for no effect and ±100 for the full control effect; nearly all actives have a fitted effect of over 65% in size
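CellTiter-Glo counter-screen, qHTS, 1536-well. Cells: S16(c9) Pmp22-F2sN, 500-1,000/well in DMEM + 10% FBS. Cpd 23 nL pin transfer, 24 h, 37C/5% CO2. Read: luminescence, CCD imager.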
HTT-AS act: activators of huntingtin-antisense promoter activity. HEK293 HTT-AS promoter firefly luciferase reporter, 24 h; response scale: percent change from vehicle, -100% = no light. Potency, µM (top dose mostly 57.5 µM), for the others: at the top dose activity change, positive = activation, most hits filed as activators. 48,000 compounds, 0.24% hits; also: potency is read from the fitted curve at half-maximal effect; nearly all actives have a fitted effect of over 55% in size
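Firefly luciferase signal from promoter-reporter HEK293 cells was scaled between vehicle (0%) and zero RLU (-100%). Compounds were tested at final concentrations of up to 57.5 uM over 24 h at 37 degrees C. PTC124 at 50 uM final served as control inhibitor.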
NLuc saturating: NanoLuc enzyme inhibition artifact for PMP22 screen. shares compounds with PMP22 txn. Secreted NLuc enzyme (filtered S16 cell medium), Nano-Glo luminescence. Potency, µM (highest dose often 57.5 µM), for inactives: at the top dose activity change, negative = inhibition, most hits filed as inhibitors. 690 compounds, 4% hits; also: potency is read from the fitted curve at half-maximal effect; % is scaled to controls: 0 for no effect and ±100 for the full control effect
NLuc Km counter: NanoLuc inhibition at Km substrate, PMP22 artifact check. shares compounds with PMP22 txn. secreted NLuc enzyme, coelenterazine luminescence, Km conditions. Potency, µM (highest dose often 57.5 µM), for the others: at the highest dose activity change, negative = inhibition, usual class: inhibitors. 690 compounds, 5% hits; also: potency is read from the fitted curve at half-maximal effect; % is scaled to controls: 0 for no effect and ±100 for the full control effect
FLuc ctr PMP22: inhibits firefly luciferase, PMP22 counter-screen; AID 1508640; purified P. pyralis FLuc, luminescence, 10 min; 690 tested, under 10 active; Potency, µM (top dose mostly 57.5 µM), for the others: top-dose activity, negative = inhibition, hits mostly inhibitors; shares compounds with PMP22 txn; also: % of control where 0% means no effect
Target sequence (P08659 whole entry, looked up): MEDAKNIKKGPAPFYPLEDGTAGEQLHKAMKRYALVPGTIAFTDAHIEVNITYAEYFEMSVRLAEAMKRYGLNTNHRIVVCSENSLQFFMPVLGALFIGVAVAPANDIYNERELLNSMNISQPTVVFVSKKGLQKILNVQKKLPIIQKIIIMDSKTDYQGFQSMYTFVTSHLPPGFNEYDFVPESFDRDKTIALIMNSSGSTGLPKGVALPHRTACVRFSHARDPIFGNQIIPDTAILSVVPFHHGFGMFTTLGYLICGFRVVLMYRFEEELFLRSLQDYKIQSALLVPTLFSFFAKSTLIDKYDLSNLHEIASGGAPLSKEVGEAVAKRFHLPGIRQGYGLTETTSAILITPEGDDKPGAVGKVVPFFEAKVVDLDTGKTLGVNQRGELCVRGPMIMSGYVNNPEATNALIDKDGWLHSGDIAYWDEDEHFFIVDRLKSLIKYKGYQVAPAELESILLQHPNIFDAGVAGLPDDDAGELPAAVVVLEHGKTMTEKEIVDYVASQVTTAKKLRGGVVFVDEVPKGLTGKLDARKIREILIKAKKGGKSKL
S16 F2sN tox cnf: confirmation of cytotoxicity in S16 Pmp22-F2sN Schwann cells (luciferase reporters placed in the Pmp22 gene) | shares compounds with PMP22 txn | Potency, µM (titrated, usually from 57.5 µM), inactives show at the highest dose activity change, negative = viability loss, most hits filed as cytotoxic | S16 Schwann cells viability, CellTiter-Glo ATP luminescence, 24 h | 690 compounds, 7% hits; also: potency is read from the fitted curve at half-maximal effect; % is scaled to controls: 0 for no effect and ±100 for the full control effect
PMP22 txn conf: confirmation of modulators of PMP22 gene transcription in S16 cells; Potency, µM (highest dose often 57.5 µM), for inactives: top-dose activity change, negative = inhibition, most hits filed as inhibitors; S16 Schwann cells Pmp22-F2sN, dual luciferase, 24 h; AID 1508646; shares compounds with PMP22 txn; 690 compounds, 22% hits; active = clear falling dose curves in both reporters; inconclusive = both reporters move, but less clearly or upward; inactive = either reporter flat; the % is the FLuc reporter signal; also: potency is read from the fitted curve at half-maximal effect
PMP22 prot conf: rat PMP22 protein level modulation, confirmatory. AID 1508647. Potency, µM (series often up to 27.9 µM), without a hit: at the highest dose activity change, negative = inhibition, most hits filed as inhibitors. shares compounds with PMP22 txn. S16 Schwann cells Pmp22-HiBiT, luminescence, 48 h. 95 tested, under 10 active
Target sequence (P25094 whole entry, looked up): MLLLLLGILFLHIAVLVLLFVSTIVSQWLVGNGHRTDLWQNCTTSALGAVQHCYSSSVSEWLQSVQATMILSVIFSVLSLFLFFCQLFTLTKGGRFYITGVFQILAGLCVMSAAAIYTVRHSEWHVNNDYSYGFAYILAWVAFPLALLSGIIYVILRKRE
Active calls of the source: *; ? = inconclusive; / = no result shown. Compounds with a hit are over-represented: about 3.6% of the library has one in this group of screens. Unless noted, calls follow the shape of the dose curve; as a rule, active = well fitted curve in the direction sought with a large enough effect; inconclusive = small, poorly fitted or top-dose-only effect, or another doubt; inactive = no such curve, though single readings can be large; an effect the other way counts as inactive or inconclusive.

SMILES	HTT prom inh	pS6 MEF inh	PMP22 txn	S16 F2sN tox	HTT-AS act	NLuc saturating	NLuc Km counter	FLuc ctr PMP22	S16 F2sN tox cnf	PMP22 txn conf	others
Cc1cc(C)cc(-n2c(SCC(=O)Nc3nnc(C)s3)nc3c([nH]c4ccccc43)c2=O)c1	-10.7%	0.4%	15.8µM*	14.3%	-17.7%	?	?	4.0%	-5.0%	?
Cn1c(=O)c2c(-c3ccccc3Br)n(C(C)(C)C)cc2n(C)c1=O	-24.4%	-6.7%	15.6µM*	0.6%	-30.8%	?	-15.5%	3.0%	?	-21.7%
CCOC(=O)c1ccc(NC(=O)CC2Nc3cccc4cccc(c34)NC2=O)cc1 (stereo not drawn)	?	-8.0%	?	-1.5%	-22.0%	/	/	/	/	/
O=C(CSc1nc2nccnc2c(=O)n1CCc1c[nH]c2ccccc12)Nc1ccc(F)cc1	-21.6%	6.4%	6.96µM*	11.9%	-31.5%	?	?	-13.9%	6.8%	-39.5%
Fc1ccc(CNc2ncnc3ccc(F)cc23)cc1	-33.9%	/	/	/	-91.6%	/	/	/	/	/
Oc1ccc(-c2ccc(-c3cc(Nc4cccc(CNC5CC5)c4)n[nH]3)cc2)c(O)c1	?	/	/	/	-19.0%	/	/	/	/	/
CCOc1ccc(S(=O)(=O)Nc2ccc3oc(C)c(C(=O)OC(C)C)c3c2)cc1	?	-22.9%	?	-3.5%	-7.0%	/	/	/	/	/
COc1ccc(CNC(=O)CCCn2c(=O)c3cccn3c3cccnc32)cc1	6.7%	0.8%	?	9.2%	0.4%	/	/	/	/	/
Clc1cccc(-c2noc3ncnc(NC4CCCCC4)c23)c1	?	-13.3%	?	-18.7%	-31.4%	-12.5%	2.0%	-11.0%	-16.4%	8.16µM*	PMP22 prot conf=-6.3%
Cc1ccc(C)c(NC(=O)Cn2c(=O)n(Cc3ccco3)c(=O)c3oc4ccccc4c32)c1	4.9%	5.3%	11.9µM*	-2.4%	?	-16.9%	2.8%	-0.1%	-23.9%	?
Cc1cccc(N2CCN(C(=O)c3cccc(-n4c(C)nc5cccnc54)c3)CC2)c1C	?	-16.2%	12.7µM*	0.0%	-31.6%	?	?	4.8%	10.5%	-4.0%
CCC[C@H]1C[C@H](C(=O)N[C@@H]([C@@H]2O[C@@H](SC)[C@@H](O)[C@@H](O)[C@@H]2O)[C@H](C)Cl)N(C)C1	-6.3%	/	/	/	-5.9%	/	/	/	/	/
COc1ccccc1-c1cc(C(=O)Nc2cc(Cl)ccc2O)no1	/	-28.7%	/	/	/	/	/	/	/	/
O=C(CSC1=Nc2ccccc2N=C(c2ccc(F)cc2)C1)Nc1ccccc1	-14.3%	-7.6%	-30.8%	25.6%	-28.0%	/	/	/	/	/
Cc1ccc(-n2c(=O)c3ccc(C(=O)NCc4ccco4)cc3n(Cc3ccccc3Cl)c2=O)cc1	-11.6%	9.3%	-14.8%	-18.4%	11.5%	/	/	/	/	/
CCOc1ccccc1OCCNC(C)Cc1ccc(OC)c(S(N)(=O)=O)c1 (stereo not drawn)	0.8%	/	/	/	-6.2%	/	/	/	/	/
COCCNC(=O)c1nn(-c2ccc(C)cc2)c(=O)c2c1c1ccccc1n2C	-19.9%	1.7%	?	?	-8.5%	/	/	/	/	/
Cc1ccc(C)c(NC(=O)Cn2c(=O)n(Cc3ccccc3)c(=O)c3oc4ccccc4c32)c1	-12.5%	-2.0%	18.9µM*	0.3%	-8.3%	-11.6%	-0.6%	-12.4%	?	?	PMP22 prot conf=?
Cn1nc(C(=O)NCc2ccc(Cl)cc2)c2c1-c1ccccc1S(=O)(=O)C2	?	9.3%	15µM*	?	-29.8%	-9.2%	-16.9%	0.0%	1.6%	?
COc1ccc(NC(=O)c2c(NCc3ccc(C)o3)sc3c2CCCCC3)c(OC)c1	-21.0%	?	14.1µM*	-25.0%	-26.5%	?	?	-23.2%	6.9%	?
COc1cccc(OC)c1-c1cc(C(=O)NC2(C(=O)O)C3CC4CC(C3)CC2C4)nn1-c1ccnc2cc(Cl)ccc12 (stereo not drawn)	5.0%	/	/	/	-7.9%	/	/	/	/	/
COc1ccc(NC(=O)Cn2c(=O)n(-c3cccc(C)c3)c(=O)c3c2c2cc(C)ccc2n3C)cc1Cl	-23.2%	-3.1%	15.2µM*	10.7%	-29.4%	-2.0%	2.0%	2.1%	0.1%	?
CCCOc1ccc(CN2C(=O)C(=O)c3cccc(C)c32)cc1	?	?	11.3µM*	-7.3%	-28.3%	?	?	-16.3%	?	?
Cc1ccc(CSc2nc3ccc(NC(=O)COc4ccccc4)cc3s2)cc1	-0.2%	0.7%	15µM*	6.7%	-8.9%	1.4%	2.0%	5.9%	-16.3%	-24.8%
CCOc1ccc(NC(=O)CSc2nc(-c3cccs3)cc(C(F)(F)F)c2C#N)cc1	-4.1%	2.0%	-12.1%	5.8%	-4.6%	/	/	/	/	/
CC(=O)Nc1ccc2nc(SCc3ccccc3)sc2c1	29.8%	-0.7%	-25.7%	-8.0%	?	/	/	/	/	/
